In the supplement of paper PMC6555819:

Tests used:
Test in all cases: PBM binding z-score (relative to random genomic background probes); higher = stronger binding; sequences stand for … in GC…GCGATTGACAGCGTAGAATGAAGG
[1] = system: RARb homodimer (NR concentration 270 nM)
Procedure, shortened: (§1)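 Probes were double-stranded and carried 34-nt variable regions with direct-repeat seeds, single-nucleotide variants, half-site ablations and random human genomic background sequences, printed on custom Agilent 4×180K protein-binding microarrays. Arrays were incubated 1 h with ligand-free nuclear receptor dimers in PBS pH 7.4, 2% milk, 0.02% Triton X-100, 1 mM DTT, 0.2 mg/mL BSA and 0.4 mg/ml salmon testes DNA. Antibodies against each partner (one per run) detected binding, and scanned fluorescence was regression-normalized. Binding z-scores use the random background probes as reference.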

[2] = system: RARg:RXRa (NR concentration 270 nM, RXRa partner concentration 90 nM)
Procedure, shortened: as §1

[3] = system: RARg homodimer (NR concentration 270 nM)
Procedure, shortened: as §1

[4] = system: RXRa DBDmut IVT, anti-RXR (DBD mutation: RXRa K156A/R161A, NR concentration 90 nM)
Procedure, shortened: as §1

[5] = system: RXRa homodimer (NR concentration 180 nM)
Procedure, shortened: as §1

[6] = system: THRa:RXRa (NR concentration 90 nM, RXRa partner concentration 90 nM)
Procedure, shortened: as §1

[7] = system: THRa homodimer (NR concentration 90 nM)
Procedure, shortened: as §1

[8] = system: VDR homodimer (NR concentration 270 nM)
Procedure, shortened: as §1

Sequence | PBM binding z-score [1] | PBM binding z-score [2] | PBM binding z-score [3] | PBM binding z-score [4] | PBM binding z-score [5] | PBM binding z-score [6] | PBM binding z-score [7] | PBM binding z-score [8]
ATATGTAGGTTACATCCTGGTCATTCAGGCTATG | 1.25 | 1.72 | 1.3 | 0.78 | 1.35 | 1.26 | 0.551 | 0.582
TGTCAAAGTTCAAAGGTAACGTATGTATCCACAC | 3.78 | 6.21 | 5.94 | 4.28 | 6.97 | 3.08 | -0.0625 | 3.87
ACTATTAGCTGACTTAGGGCAACCGATACGACGC | 0.665 | 0.504 | 0.628 | 0.619 | 0.197 | 0.454 | 0.576 | -0.00444
ACTATTAATTGACTTAGGGCAACCGATACGACGC | 1 | 0.766 | 0.814 | 0.828 | 0.409 | 0.884 | 1.15 | 1.24
CCGACTGGGGCATAAGGTTACCAAAAGCCAGCCC | 1.97 | 1.72 | 0.905 | -0.369 | 1.3 | 2.24 | 1.14 | 0.0369
CGAACTAGGTCATACAGGACAGTGAATACATTGA | 2.68 | 3.77 | 4.03 | 2.32 | 2.68 | 2.83 | 1.2 | 1.57
ACAGACAGGCGATGAAGGTAACTCAGGCTATCAT | -0.109 | -0.163 | 0.174 | -0.246 | -0.0483 | 0.512 | -0.0858 | -0.339
TCTGGTTGGTCACGGAGGTCACACACGACGGGTA | 4.58 | 4.91 | 5.28 | 0.702 | 4.97 | 3.58 | 2.93 | 3.66
AATACAGGGTCACTAGCCCAGAGTAGGTACGAAT | 2.95 | 4.82 | 4.62 | 2.61 | 5.17 | 3.22 | 1.13 | 2.21
CGTCCAAGGTCTGAGAGGTCAGTGAATGCCGAGT | 3.72 | 2.97 | 3.36 | 0.83 | 2.29 | 2.52 | 1.29 | 2.01
TAACCTAGGTCAGATCGGGCCAGTATACGCTATA | 2.52 | 3.36 | 3.68 | 0.17 | 1.94 | 4.19 | 0.384 | 0.367
CCTAGGTGGTCAAGGTCACACACGCTATAGGTAC | 4.16 | 4.81 | 4.61 | 1.79 | 4.66 | 4.09 | 4.01 | 3.06
TCAGACAGGTGAAGGTAGCTCAGGTACGCAGTCG | 0.62 | 0.413 | 0.456 | 1.13 | 0.741 | 0.667 | 0.148 | -0.026
ACATACAGGTGAGTGAAGGTAACTCAGCTGGACG | 0.773 | 1.2 | 0.903 | 0.0119 | 0.795 | 2.21 | -0.215 | 0.00472
TGTCAAAGTTCCAAGGTAACGTAAGTATCCACAC | 0.222 | 0.298 | 0.719 | -0.251 | 0.443 | 1.72 | 1.09 | -0.0741
ATCTCTAGGTAACAAGATCAGTGAAAGAGAGGAC | 0.262 | 0.574 | 0.868 | -0.259 | 0.265 | 0.927 | 0.466 | 0.364
ACTTACGGGTCAACGAGGTTATACCACGCGTATA | 3.79 | 5.84 | 5.48 | 3.08 | 6.66 | 3.97 | 1.34 | 4.44
GGAACGAGGGCAACTTGATAGCAGAGTTTGATGG | 1.42 | 1.7 | 2.17 | 2.2 | 1.13 | 1.26 | 0.0506 | 1.35
TCGAGTAGGTTAGTCGGGGAATTCAGCCAACATA | 0.122 | -0.408 | -0.41 | 0.0963 | -0.255 | 0.163 | -0.3 | -0.495

Sequence | PBM binding z-score [1] | PBM binding z-score [2] | PBM binding z-score [3] | PBM binding z-score [4] | PBM binding z-score [5] | PBM binding z-score [6] | PBM binding z-score [7] | PBM binding z-score [8]
TATATTAGTTGATTAGGGCAACCGAAACAGCGGA | 0.779 | 0.789 | 1.19 | 0.252 | 0.43 | 0.944 | 0.495 | 0.982
CCTACTGGGCCAAAAAGGTCATTTATGCCGATAA | 4.03 | 4.11 | 3.43 | 0.766 | 4.35 | 2.85 | 0.395 | 2.46
CCTAATAGTTGACCATAAGGGCAACCGAAGCTCG | 2.04 | 1.61 | 1.18 | 0.375 | 0.786 | 2.02 | 0.988 | 0.915
TCTGCTAGGTCAACGATGGTGAGCTAATCTGCTA | 2.8 | 3.82 | 4.93 | 0.81 | 1.99 | 2.68 | 0.17 | -0.792
GCTGCTTGGTCAGGTTGGTCAGCTAACGGGTACG | 0.727 | -0.088 | 0.0673 | 0.0173 | -0.438 | -0.199 | 0.0955 | 0.00601
ACAGACAGGTGAGTGCAGGTAACTCAGCTGGACG | -0.104 | 0.091 | 0.426 | 0.222 | 0.412 | 1.69 | -0.612 | 0.269
TAGCCGAGGTCATTGGGCCAGTATAGTACGCATC | 3.98 | 5.93 | 5.86 | 4.42 | 6.61 | 4.01 | 2.77 | 5.01
GCAGACAGGTGAAGCGCAGGTAACTCAGGGTGGC | -0.151 | 0.302 | 0.0246 | -0.801 | 0.395 | 0.73 | -0.688 | -0.755
TCTTGTAGAACAACAGGAGGTTAAGAAAGATCGA | 0.958 | 0.377 | 0.286 | 0.511 | 0.875 | 0.726 | -0.422 | -0.182
CCTAGTTGGTCAAGGTCACACAGGCTATAGGTAC | 4.45 | 4.8 | 5.13 | 2.24 | 4.86 | 4.16 | 4.07 | 4.27
ATCTCTAGGTAAGACTCAGTTCAGTTAAGAACGC | 0.724 | 0.306 | 0.466 | 0.735 | -0.175 | 1.44 | 0.728 | 1.6
ATCGAAAGGTGGAGGTGAGTATAGAGAAAGGGAA | 1.16 | 0.536 | 0.711 | -0.665 | 0.164 | 0.67 | 0.48 | 0.297
ACTATTAGTTGACTTAAGGCAACCGATACGACGC | 0.11 | 0.623 | 0.592 | 0.8 | 0.347 | 2.4 | 0.592 | 0.124
CGTCAAAATTCAAGGTAACGTAACAGAAAGCAGC | 0.985 | 0.175 | 0.447 | -0.0025 | 0.308 | 1.64 | 1.15 | 0.24
CGAACTAGGTCATTGACAGTACAGTGAATAGTAA | 2.62 | 3.89 | 4.03 | 2.62 | 2.48 | 2.48 | 0.979 | 0.986
CCAAGCAGGCCAATCTGGGTCACTCAAGGCTTGA | 2.26 | 1.4 | 1.34 | 0.0779 | 1.25 | 3.74 | 0.319 | 0.154
CTCGAAACGTCGGTTGAGGTGAGTATACGGATAA | -0.165 | 0.0462 | 0.0959 | -0.0246 | -0.0266 | 2.55 | 1.2 | -0.242
CCTACTGGGCCAAGATCATTGATCAGTCAAAGCA | -0.51 | -0.246 | -0.13 | -0.666 | -0.589 | -0.314 | -0.633 | -0.179
ACTAGCGGGCCAAGTTTGGGTCACTCAAACAAAG | 2.11 | 2.14 | 1.65 | -0.0414 | 1.01 | 2.43 | 0.811 | 0.0653

Sequence | PBM binding z-score [1] | PBM binding z-score [2] | PBM binding z-score [3] | PBM binding z-score [4] | PBM binding z-score [5] | PBM binding z-score [6] | PBM binding z-score [7] | PBM binding z-score [8]
CCGTGTAGGTTATGGGGCATTCAGGCAACGGTGA | 1.3 | 0.81 | 0.846 | -0.509 | 0.777 | 0.703 | 0.635 | 0.353
CCTGCTAGGTCAATGGTCAGCTAGAGCAGCTCGC | 2.68 | 3.14 | 3.81 | 1.45 | 2.19 | 2.33 | 0.515 | -0.262
ATACCAAGGTGATGGTGAGGTCGTTGATACTAAC | 1.83 | 1.84 | 0.644 | 0.506 | 1.11 | 3.24 | 2.44 | 2.63
ATATGTAGGTTAAGGTTCATTCAGGTTGGTTCGC | 2.18 | 2.48 | 1.47 | 3.2 | 3.38 | 2.49 | 1.4 | 6.72
TAACCTAGGTCATGGGCCAGTATACCACGCGAAC | 3.63 | 5.07 | 5.12 | 1.07 | 4.02 | 3.3 | 1.87 | 1.35
TGTCAAAGTTCAAAGGTAACGAAAGTATCCACAC | 3.89 | 6.36 | 6.02 | 4.4 | 7.81 | 2.97 | 0.0782 | 4.73
GCGACTGGGGCATCAGCTGGTTACCATAACTTAA | 0.0831 | 0.0774 | 0.0488 | -0.446 | -0.273 | -0.306 | -0.655 | -0.58
GCTTACCGGTCAAAGGTTATAGCATGAATAGAAT | 2.62 | 5.63 | 3.54 | 0.541 | 5.37 | 2.2 | -0.177 | 0.217
TCGAGTAGGTTAGGGGCACTCAGAATGGCGTCGA | 0.798 | 0.322 | 0.17 | 0.247 | 0.488 | 0.572 | 0.0941 | 0.0717
TCGAGTAGGTTAGGGGCATCCAGAATGGCGTCGA | 1.01 | 0.269 | 0.268 | 0.271 | 0.71 | 1.05 | 0.256 | 0.462
GCTGCCAGGTCAACTGATGGTCAGCTAAAGCTCG | 3.58 | 5.49 | 5.38 | 1.94 | 3.81 | 3.68 | 2.18 | 0.679
TACCCTAGGTCATGCGGGCCAGTATAGTGTCGGC | 3.28 | 4.07 | 4.89 | 0.8 | 3.33 | 3.18 | 1.48 | 1.26
TCATATAGGTAAACAGGTGAAAGTACGTAAGTTA | 0.897 | 0.775 | 0.637 | 1.58 | 1.31 | 0.952 | 0.331 | 0.523
ATCTCTAGGTAAAGATAGTTCAGTGACTGCAAAT | 1.33 | 0.534 | 0.542 | 0.648 | -0.00287 | 0.905 | 0.426 | 0.571
ATCTCCAGGTAAAGTTCAGTGAAAGATCGATAGA | 2.77 | 2.26 | 2.51 | 1.38 | 1.52 | 1.73 | 0.709 | 1.92
TCTTGTAGATCAATAGACGTTAAGAAAGTGCGCT | -0.66 | -0.0458 | 0.0391 | 0.88 | -0.042 | -0.347 | -0.846 | 0.0604
CGTCCAATGTCATAGGAGGTCAGTGAAGACAGAT | 3.62 | 3 | 3.4 | 0.694 | 2.17 | 4.28 | 0.745 | 1.64
GCAGACAGGTGAAACGCAGGTATCTCAGGGTGGC | 0.0151 | 0.137 | 0.315 | -0.484 | 0.588 | 0.272 | -0.471 | -0.528
